Bioassay records deposited in PubChem by several laboratories.
TWEAK-Fn14 inh = inhibitors of TWEAK-Fn14 interaction signaling; TWEAK-stimulated Fn14 reporter cells, luciferase luminescence, 8 h; inhibition, % at 10 µM; 360,000 tested, 2% active; in the data active = inhibition above about 50%
CF NFkB block = cystic fibrosis NF-kB activation inhibition; KKLEB NF-kB-GFP reporter, PAF-induced, GFP fluorescence overnight; inhibition, % at 5 µM; 360,000 tested, 0.86% active;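 active = at least 50% inhibition at 5 µM, scaled per plate between neutral and stimulator controls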;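 note: PAF is a Pseudomonas aeruginosa culture filtrate used as stimulus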
hiPSC survival = enhancers of human iPSC single-cell survival | hiPSC single-cell survival, ATPlite luminescence; 100% = ROCK inhibitor wells, 0% = DMSO | 360,000 tested, 0.044% active | survival enhancement, % at 20 µM; in the data active = survival enhancement above about 18%;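 note: cells exposed to compounds for 16 hours before the ATP read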
LGR2 inh = inhibitors of bursicon-induced Drosophila LGR2 receptor cAMP signaling | HEK293 LGR2, CRE-luciferase, bursicon-stimulated, 4 h | inhibition, % at 9.99 µM | 380,000 tested, 0.35% active | AID 720647;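 active = drop in luminescence signal, shown as inhibition above about 50% in the replicate tests, limit read from the data, passing the limit was not always enough; inconclusive = probably only some replicates passing the limit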;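 note: agonist challenge used bursicon conditioned medium at about half maximal strength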
KKLEB tox = reduces viability of KKLEB cystic fibrosis airway cells. KKLEB CF airway cells viability, ATPlite luminescence, overnight; stronger effect = lower value; cells stimulated with P. aeruginosa culture filtrate. activity change (cytotoxicity), % at 5 µM. 360,000 tested, 0.36% active;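 active = corrected activity change at or below -50% at 5 µM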
HIF-2a inh = blocks HIF-2a reporter activity | inhibition, % at 18.8 µM | 360,000 tested, 0.72% active | AID 624352 | 786-0 RCC cells HIF-2a reporter, luciferase luminescence, overnight;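 active = inhibition of the luminescence signal of 40% or more relative to plate controls, in a single-dose primary screen at 18.75 µM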
Mdm2 MdmX conf = confirmation of inhibitors of human Mdm2/MdmX interaction, set 2 | shares compounds with HIF-2a inh | 740 tested, 99% active | SaOS-2 split-luciferase Mdm2/MdmX complementation, luminescence | inhibition, % at 8 µM;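 active = mean inhibition of the luminescence signal across two replicates at or above 26 percent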
Target sequence (O15151 whole entry, looked up): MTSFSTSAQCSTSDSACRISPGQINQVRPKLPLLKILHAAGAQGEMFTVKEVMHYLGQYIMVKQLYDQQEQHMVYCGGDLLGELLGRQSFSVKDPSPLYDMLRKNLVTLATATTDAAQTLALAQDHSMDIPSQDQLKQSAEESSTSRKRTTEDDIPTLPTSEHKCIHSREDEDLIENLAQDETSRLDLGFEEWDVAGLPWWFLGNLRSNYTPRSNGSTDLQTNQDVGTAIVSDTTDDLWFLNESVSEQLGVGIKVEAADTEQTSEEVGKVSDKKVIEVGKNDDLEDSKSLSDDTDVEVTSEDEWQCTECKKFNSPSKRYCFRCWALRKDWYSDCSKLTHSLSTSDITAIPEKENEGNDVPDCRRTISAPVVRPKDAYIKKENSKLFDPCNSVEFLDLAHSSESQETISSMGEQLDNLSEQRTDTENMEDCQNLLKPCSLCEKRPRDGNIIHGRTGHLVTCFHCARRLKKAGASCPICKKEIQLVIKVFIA
Target sequence (Q00987 whole entry, looked up): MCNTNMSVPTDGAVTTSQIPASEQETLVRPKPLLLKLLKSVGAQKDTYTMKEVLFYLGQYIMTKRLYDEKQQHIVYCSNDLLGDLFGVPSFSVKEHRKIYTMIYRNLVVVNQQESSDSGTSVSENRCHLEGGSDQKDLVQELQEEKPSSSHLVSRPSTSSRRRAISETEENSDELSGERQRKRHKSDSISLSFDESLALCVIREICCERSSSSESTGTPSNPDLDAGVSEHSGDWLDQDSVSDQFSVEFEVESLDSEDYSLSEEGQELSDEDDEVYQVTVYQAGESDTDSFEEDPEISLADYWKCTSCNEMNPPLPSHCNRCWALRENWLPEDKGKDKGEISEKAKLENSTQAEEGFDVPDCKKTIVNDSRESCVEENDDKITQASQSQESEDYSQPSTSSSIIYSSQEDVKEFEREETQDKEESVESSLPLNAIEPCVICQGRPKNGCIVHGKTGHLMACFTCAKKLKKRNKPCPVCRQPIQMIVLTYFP
HIF-2a conf = HIF-2a inhibition, single concentration confirmation. 1,800 tested, 56% active. shares compounds with HIF-2a inh. 786-0 RCC cells, HIF-2a luciferase reporter luminescence, overnight. inhibition, % at 18.8 µM;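 active = mean inhibition across four replicates of at least 40 percent at the single tested concentration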
HIF-1a counter = counter-screen for HIF-2a inhibitors: HIF-1a inhibition in MiaPaCa-2 cells. shares compounds with HIF-2a inh. MiaPaCa-2 HIF-1a luciferase reporter, desferoxamine, overnight. inhibition, % at 18.8 µM. 1,800 tested, 72% active. AID 651589;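 active = mean inhibition of the reporter signal across four replicates at the single tested dose of 50% or more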
Each line names hits and unclear results; the compound was inactive in the other large screens (follow-up assays come after a bar, where shown). Only some compounds are listed: those with a hit (about 2.3% of all), similar ones and a draw of the others.

C[C@H](CO)N1C[C@H](C)[C@H](CN(C)C(=O)Nc2ccc3c(c2)OCO3)Oc2ccc(NC(=O)C3CCCCC3)cc2CC1=O	none (no result: TWEAK-Fn14 inh, CF NFkB block, hiPSC survival, KKLEB tox, HIF-2a inh)
CC1=CC(C)(C)Nc2ccc(OC(=O)CN3C(=O)c4cccc5cccc(c45)C3=O)cc21	TWEAK-Fn14 inh 52, HIF-2a inh 74 | HIF-2a conf 89 | HIF-1a counter 72
CN(C)c1ccc(C(=O)N/N=C/c2cc(Br)cc(Br)c2O)cc1	none (no result: LGR2 inh) | Mdm2 MdmX conf 89
CC(C)CC#Cc1ccc2c(c1)O[C@@H](CN(C)C(=O)CN(C)C)[C@H](C)CN([C@H](C)CO)S2(=O)=O	none (no result: TWEAK-Fn14 inh, CF NFkB block, hiPSC survival, KKLEB tox, HIF-2a inh)
O=C(CN(c1cccc(C(F)(F)F)c1)S(=O)(=O)c1ccc(Cl)c([N+](=O)[O-])c1)NCc1ccc(F)cc1	HIF-2a inh 81.7 | HIF-2a conf inactive | HIF-1a counter 104.5
COc1ccc(C(=O)C(CN2CCOCC2)c2ccccc2)cc1F (stereo not drawn)	none (no result: LGR2 inh)
Cc1ccc(C)c(-c2nc3cc(N)ccc3o2)c1	TWEAK-Fn14 inh 67, HIF-2a inh 65 (no result: LGR2 inh) | HIF-2a conf 70 | HIF-1a counter inactive
COc1ccc(/C=c2/sc3n(c2=O)C(c2ccccc2OC)C2=C(N=3)c3ccccc3CC2)cc1O (stereo not drawn)	HIF-2a inh 41 (no result: LGR2 inh) | HIF-2a conf inactive | HIF-1a counter 64
COC(=O)c1ccc2nc(-c3ccc(S(C)(=O)=O)cc3)cn2c1	none
COc1ccccc1C=CC(=O)C=Cc1ccccc1OC	TWEAK-Fn14 inh 80.2, HIF-2a inh 69.7 | HIF-2a conf 55.5 | HIF-1a counter 100.5
CC(=O)C(=Cc1ccc(-c2ccccc2)cc1)C(=O)c1ccccc1	TWEAK-Fn14 inh 55.2, HIF-2a inh 65.1 (no result: CF NFkB block, KKLEB tox) | HIF-2a conf inactive | HIF-1a counter 103.2
CN(C)CCCN(C(=O)COc1ccccc1)c1nc2cc3c(cc2s1)OCCO3	none
COc1ccc(OCCCN2CCC(C(O)(c3ccccc3)c3ccccc3)CC2)cc1	none (no result: TWEAK-Fn14 inh, CF NFkB block, hiPSC survival, KKLEB tox, HIF-2a inh)
COc1ccc(C=CC(=O)c2ccc([N+](=O)[O-])cc2)cc1	none
Cc1ccc(N(Cc2cc(=O)[nH]c3ccccc23)C(=O)CCl)c(C)c1	TWEAK-Fn14 inh 63.1 | Mdm2 MdmX conf 101.0
O=c1oc(-c2ccccc2)cc2ccccc12	none
COc1ccc(NC(=O)Nc2ccc3c(c2)C(=O)N([C@H](C)CO)C[C@H](C)[C@@H](CN(C)S(=O)(=O)c2cn(C)cn2)OCCCC[C@@H](C)O3)cc1	none (no result: TWEAK-Fn14 inh, CF NFkB block, hiPSC survival, KKLEB tox, HIF-2a inh)
O=S1(=O)Nc2c(ccc3cccnc23)-c2ccccc21	TWEAK-Fn14 inh 105.2, CF NFkB block 52.3 (no result: LGR2 inh) | Mdm2 MdmX conf 103.0
COc1ccc(OC)c(C(C[N+](=O)[O-])c2c(C)cc3ccccn23)c1 (stereo not drawn)	HIF-2a inh 44.2 | HIF-2a conf inactive | HIF-1a counter inactive
Cc1ccc(NC(=O)c2nc(S(=O)(=O)Cc3ccccc3)ncc2Cl)cc1	TWEAK-Fn14 inh 67, CF NFkB block 92, KKLEB tox -100, HIF-2a inh 95 | Mdm2 MdmX conf 102 | HIF-2a conf 98 | HIF-1a counter 96
CCNC(=O)Nc1ccc2c(c1)C(=O)N(C)[C@H]1CC[C@@H](CC(=O)NCc3ccc(F)cc3)O[C@H]1CO2	none (no result: TWEAK-Fn14 inh, CF NFkB block, hiPSC survival, KKLEB tox, HIF-2a inh)
O=[N+]([O-])c1ccc(O)c(-c2cc(C(F)(F)F)nc(-c3ccccc3)n2)c1	TWEAK-Fn14 inh 75, CF NFkB block 72, KKLEB tox -65 | Mdm2 MdmX conf 102
Cc1ccc(CNC(=O)COC(=O)CCCOc2ccc(Cl)cc2Cl)cc1	HIF-2a inh 62.4 | HIF-2a conf 69.7 | HIF-1a counter 56.6
COC(=O)c1ccc(CN(c2ccc(C(=O)O)c(O)c2)S(=O)(=O)c2ccc(Cl)c([N+](=O)[O-])c2)cc1	HIF-2a inh 77 | HIF-2a conf inactive | HIF-1a counter 57
Cc1noc(C)c1NC(=O)N(C)C[C@H]1OCCCC[C@H](C)Oc2ccc(NC(=O)Nc3ccc(F)cc3)cc2C(=O)N([C@@H](C)CO)C[C@@H]1C	none (no result: TWEAK-Fn14 inh, CF NFkB block, hiPSC survival, KKLEB tox, HIF-2a inh)
CN(C(=O)OC(C)(C)C)c1ccc(-c2nc3ccccc3s2)cc1	TWEAK-Fn14 inh 103.5, LGR2 inh 99.1, KKLEB tox -80.9, HIF-2a inh 87.9 | HIF-2a conf 95.3 | HIF-1a counter 99.4
O=C(O)COc1ccccc1/C=N/NC(=O)CSc1nc2ccccc2s1	none
CC(C)NC(=O)NCC[C@@H]1CC[C@H](NS(=O)(=O)c2ccccc2)[C@@H](CO)O1	none (no result: TWEAK-Fn14 inh, CF NFkB block, hiPSC survival, KKLEB tox, HIF-2a inh)
Cc1ccc(/C=C/C(=O)c2ccc([N+](=O)[O-])o2)cc1	none (no result: TWEAK-Fn14 inh, CF NFkB block, hiPSC survival, KKLEB tox, HIF-2a inh) | Mdm2 MdmX conf 103.2
C/C(=N\NC(=O)c1cccc(Br)c1)c1ccccn1	none | Mdm2 MdmX conf 82.7
Cc1ccc(S(=O)(=O)N(C)C[C@H]2OCCCC[C@H](C)Oc3ccc(NS(C)(=O)=O)cc3C(=O)N([C@@H](C)CO)C[C@H]2C)cc1	none (no result: TWEAK-Fn14 inh, CF NFkB block, hiPSC survival, KKLEB tox, HIF-2a inh)
Cc1ccc(NC(=O)CCC(=O)N/N=C/c2coc3ccccc3c2=O)cc1	HIF-2a inh 53.0 | HIF-2a conf inactive | HIF-1a counter inactive
CCOC(=O)c1ccc(NC(=O)c2nc(SC)ncc2Cl)cc1	none
O=C(N[C@@H]1C=C[C@@H](CC(=O)N2CCCCC2)O[C@H]1CO)c1ccc2c(c1)OCO2	none (no result: TWEAK-Fn14 inh, CF NFkB block, hiPSC survival, KKLEB tox, HIF-2a inh)
O=C(Nc1ccc(F)cc1)c1nc(S(=O)(=O)Cc2ccccc2)ncc1Cl	TWEAK-Fn14 inh 79, CF NFkB block 101, KKLEB tox -75, HIF-2a inh 86 | Mdm2 MdmX conf 102 | HIF-2a conf 99 | HIF-1a counter 60
O=C(COC(=O)CCCOc1ccc(Cl)cc1Cl)NCc1ccccc1	HIF-2a inh 64.1 (no result: LGR2 inh) | HIF-2a conf 63.1 | HIF-1a counter 53.7
CC1CCN(Cc2c(C(=O)N/N=C/c3cc(Br)ccc3O)nnn2-c2nonc2N)CC1	none | Mdm2 MdmX conf 91.2
S=C1SCN(Cc2cccnc2)CN1Cc1cccnc1	none | Mdm2 MdmX conf 98.2
COc1cccc(NC(=O)/C=C/c2ccco2)c1	none
Cc1cc(N2C(=O)C(O)=C(C(=O)c3cc4ccccc4o3)C2c2cccc(Br)c2)no1 (stereo not drawn)	none
